Z-score and composite z-score data for nine compounds are collected here from PubChem BioAssay.

Assay [1] in a line: HepG2 liver cancer cell viability effects, profiling panel, resazurin fluorescence, 24 h, PK04 Diversity Set (AID 1172). The note with it: higher = more signal. On the technique in general: Alamar Blue is a resazurin reagent that responds to reducing activity.
Assay [2] in a line: basal S. cerevisiae growth modulation, no modifier, primary screen, OD600, strain BY4716, 24 h, basal condition (AID 1173). Particulars: OD600, 24 h, higher = more signal, called active from +8 up or from −8 down.
Assay [3] can be described thus: MM1S myeloma cell viability, profiling panel, resazurin fluorescence, basal, 24 h, PK04 Diversity Set (AID 1174).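 Further: MM1S multiple myeloma cell line.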 Particulars: higher = more signal, called active from +8 up or from −8 down.
Assay [4] concerns the target Dihydroorotate dehydrogenase (quinone), mitochondrial (Plasmodium falciparum (isolate 3D7)) (UniProt Q08210). As to the kind of experiment: PfDHODH enzyme inhibitors, primary screen, biochemical, C-terminal His tag, absorbance 600 nm (AID 1175).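 Further: recombinant parasite enzyme with a five histidine tag at its C terminus.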 Particulars: DCIP absorbance 600 nm, higher = more signal, called active from +8 up or from −8 down.
Assay [5] is described as follows: P. aeruginosa biofilm formation inhibitors, primary screen, strain PAO1, LB-PBS medium, absorbance 600 nm (AID 1176). The note with it: P. aeruginosa PAO1 growth/biofilm, A600, 12 h; higher = more signal.
Assay [6] in a line: S. cerevisiae RM11-1a growth modifiers, primary screen, strain RM11-1a, OD600, basal, 24 h (AID 1177).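 Further: cultures grown under basal conditions with no added stressor.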 The note with it: OD600, 24 h, higher = more signal, called active from +8 up or from −8 down.
A short description of assay [7]: E. coli acrAB mutant growth effects, primary screen, E. coli filamentation inducers, strain DRC39, OD650, 24 h (AID 1178).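 Further: growth measured as culture turbidity by optical density at 650 nm.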 Particulars: higher = more signal, called active from +8 up or from −8 down.
The nature of assay [8]: E. coli acrAB mutant growth effects, primary screen, E. coli filamentation inducers, strain DRC39, OD650, 48 h (AID 1179).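 Further: screen aims at cell division blockers that make cells filament.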 The note with it: E. coli DRC39 delta-acrAB growth, higher = more signal, called active from +8 up or from −8 down.
The nature of assay [9]: RPMI8226 myeloma cell viability, profiling panel, resazurin fluorescence, basal, 24 h, PK04 Diversity Set (AID 1180).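 Further: RPMI8826 multiple myeloma cell line at 5000 cells per well.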 Particulars: higher = more signal.
Assay [10] concerns the target E3 ubiquitin-protein ligase XIAP (Homo sapiens) (UniProt P98170). As to the kind of experiment: XIAP binders, primary screen, biophysical, small-molecule microarray, fluorescence 635 nm (AID 1181).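 Further: score merges 667 nm emission and signal to noise over triplicate slides.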 The note with it: small-molecule microarray binding, higher = more signal.
The test system of assay [11] is XIP peptide (Xip251-270) binding. As to the kind of experiment: small-molecule binders of XIP peptide, primary screen, biochemical, small-molecule microarray, fluorescence 635/667 nm, 0.1 µg/mL protein (AID 1182). Particulars: fluorescent protein binding, 635 nm, higher = more signal, called active from +8 up or from −8 down.
For assay [12], the system named is XIP peptide (Xip251-270). Put plainly: small-molecule binders of XIP peptide, primary screen, biochemical, small-molecule microarray, fluorescence 635/667 nm, 0.5 µg/mL protein (AID 1183). Particulars: small-molecule microarray binding, fluorescence 635 nm; higher = more signal.
Assay [13] can be described thus: Plasmodium falciparum growth inhibition, primary screen, strain 3D7, DAPI fluorescence, 100 nL (AID 1184).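 Further: parasites grown inside human red blood cells in medium with human serum.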 The note with it: P. falciparum 3D7 growth, 3 d, higher = more signal.
The target in assay [14] is Homeobox protein Hox-A13 (Mus musculus) (UniProt Q62424). As to the kind of experiment: inhibitors of HoxA13-DNA binding, primary screen, biochemical, fluorescence polarization, labeled oligonucleotide (AID 1185). The note with it: 15 min, higher = more signal, called active from +8 up or from −8 down. (In fluorescence polarisation assays a small probe gives low polarisation when free and higher when bound to something large.)

Assay [15] can be described thus: inhibitors of hydroxyurea-induced Chk1 phosphorylation, primary screen, imaging, HeLa, phospho-Chk1 antibody, percent positive cells (AID 1186). Particulars: hydroxyurea-induced phospho-Chk1 immunofluorescence imaging, higher = more signal.
Assay [16] can be described thus: inhibitors of hydroxyurea-induced Chk1 phosphorylation, primary screen, imaging, HeLa, phospho-Chk1 nuclear intensity (AID 1187). The note with it: hydroxyurea-induced phospho-Chk1 immunofluorescence imaging, higher = more signal.

Activity calls are given as the source filed them. Unless noted, how the calls were made is not given here.

Dihydroorotate dehydrogenase (quinone), mitochondrial (Plasmodium falciparum (isolate 3D7)), sequence (Q08210 whole entry, looked up): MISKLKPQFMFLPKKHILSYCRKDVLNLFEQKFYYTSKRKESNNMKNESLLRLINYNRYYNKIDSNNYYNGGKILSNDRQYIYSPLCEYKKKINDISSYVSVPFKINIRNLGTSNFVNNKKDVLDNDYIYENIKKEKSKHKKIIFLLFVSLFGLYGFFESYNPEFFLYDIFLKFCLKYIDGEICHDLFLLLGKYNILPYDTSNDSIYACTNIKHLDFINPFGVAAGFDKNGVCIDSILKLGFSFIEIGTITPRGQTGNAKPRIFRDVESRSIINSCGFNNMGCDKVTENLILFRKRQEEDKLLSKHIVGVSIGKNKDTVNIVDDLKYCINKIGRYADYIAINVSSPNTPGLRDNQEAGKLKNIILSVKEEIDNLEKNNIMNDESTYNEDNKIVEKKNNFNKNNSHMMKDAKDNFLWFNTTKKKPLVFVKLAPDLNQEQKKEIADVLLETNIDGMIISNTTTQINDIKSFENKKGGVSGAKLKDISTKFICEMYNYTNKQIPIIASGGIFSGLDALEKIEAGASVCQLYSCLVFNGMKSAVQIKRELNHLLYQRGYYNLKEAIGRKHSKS
E3 ubiquitin-protein ligase XIAP (Homo sapiens), sequence (P98170 whole entry, looked up): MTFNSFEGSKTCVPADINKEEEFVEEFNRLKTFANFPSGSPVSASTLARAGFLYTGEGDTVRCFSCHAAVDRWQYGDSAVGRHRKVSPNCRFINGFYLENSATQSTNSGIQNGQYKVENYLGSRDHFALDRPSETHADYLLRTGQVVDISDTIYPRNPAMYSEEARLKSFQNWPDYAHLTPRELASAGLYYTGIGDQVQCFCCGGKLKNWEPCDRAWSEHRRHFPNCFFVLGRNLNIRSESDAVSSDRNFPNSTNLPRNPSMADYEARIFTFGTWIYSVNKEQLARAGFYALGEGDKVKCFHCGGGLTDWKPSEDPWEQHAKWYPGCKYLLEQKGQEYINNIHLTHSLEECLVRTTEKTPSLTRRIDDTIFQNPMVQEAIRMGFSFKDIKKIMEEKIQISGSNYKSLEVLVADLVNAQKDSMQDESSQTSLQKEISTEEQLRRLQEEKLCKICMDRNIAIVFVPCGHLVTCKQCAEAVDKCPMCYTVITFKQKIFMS
Homeobox protein Hox-A13 (Mus musculus), sequence (Q62424 whole entry, looked up): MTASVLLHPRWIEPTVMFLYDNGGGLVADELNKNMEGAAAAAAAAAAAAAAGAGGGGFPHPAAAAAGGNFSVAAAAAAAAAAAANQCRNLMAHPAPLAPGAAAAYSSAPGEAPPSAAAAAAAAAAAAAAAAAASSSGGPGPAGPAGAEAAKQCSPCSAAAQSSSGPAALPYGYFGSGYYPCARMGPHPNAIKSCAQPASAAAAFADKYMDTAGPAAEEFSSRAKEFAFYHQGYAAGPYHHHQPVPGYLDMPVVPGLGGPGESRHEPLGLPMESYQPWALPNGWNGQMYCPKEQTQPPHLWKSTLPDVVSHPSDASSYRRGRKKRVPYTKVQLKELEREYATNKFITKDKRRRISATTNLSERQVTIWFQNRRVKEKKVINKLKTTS

Consider `CC(=O)NCCCC[C@@H]1NC(=O)[C@@H]2C[C@H](C(=O)NCCCCCC[N+](C)(C)C)[C@H](c3cccc(OCCO)c3)N2C1=O`, for which the z-score was -0.29 in [1]; 1.05 (inactive) in assay [2]; -0.147 (inactive) in [3]; 0.118 (inactive) in [5]; 1.44 (inactive) in assay [6]; -0.119 (inactive) in [7]. For the same compound, the z-score in assay [8] is -0.42 (inactive); in assay [9], -0.536; in [13], 0.129; in assay [14] it was -4.94 (inactive); in assay [15], -0.502 (inactive); in [16], -0.0493 (inactive). Besides, the composite z-score in assay [4] was -0.908 (inactive); in assay [10], -0.36; in assay [11], 1.52 (inactive); in assay [12], 0.345.

For the compound `C=CCCN(CC#C[C@H]1Oc2ccccc2S(=O)(=O)N2CCC[C@@H]12)S(=O)(=O)c1ccc(C)cc1`, the z-score is -0.28 in assay [1]; -0.0024 (inactive) in assay [2]; -1.33 (inactive) in assay [3]; 0.425 (inactive) in [5]; 1.62 (inactive) in assay [6]; 0.0069 (inactive) in assay [7]. For the same compound, the z-score is -0.285 (inactive) in assay [8]; -1.55 in assay [9]; -1.53 in [13]; -2.47 (inactive) in assay [14]; 0.508 (inactive) in assay [15]; 0.431 (inactive) in assay [16]. The composite z-score was 0.711 (inactive) in assay [4], 0.0027 in assay [10], -0.183 (inactive) in assay [11] and -0.0455 in [12].

As to `CCCCCN1CC=CC23O[C@@H]4C=CCCOC(=O)C4[C@H]2C(=O)N(CCCO)[C@@H]3C1=O` (some centres undefined), the z-score in assay [1] was 0.457; in [2], -0.613 (inactive); in assay [3] it was 0.435 (inactive); in assay [5], -0.289 (inactive); in assay [6], -0.126 (inactive); in assay [7], -0.761 (inactive). Further, the z-score was -0.251 (inactive) in [8]; -0.0665 in assay [9]; -1.54 in assay [13]; -3.33 (inactive) in assay [14]; -0.299 (inactive) in [15]; -0.688 (inactive) in assay [16]. Further, the composite z-score in assay [4] was -1.36 (inactive); in [10], -0.162; in [11], 0.0154 (inactive); in assay [12] it was 0.466.

`COc1ccc([Si](C)(C)[C@@H]2[C@@H](CCO)O[C@]3(C(=O)N(Cc4cccc(N(C=O)c5ccccc5)c4)c4ccccc43)[C@H]2C)cc1`: the z-score is -2.41 in assay [1]; 1.27 (inactive) in assay [2]; -3.21 (inactive) in assay [3]; -0.0818 (inactive) in assay [5]; 4.68 (inactive) in [6]; -0.818 (inactive) in [7]. The z-score is -1.62 (inactive) in assay [8]; -2.73 in [9]; -2.51 in [13]; -0.551 (inactive) in assay [14]; -0.79 (inactive) in assay [15]; -0.438 (inactive) in assay [16]. For the same compound, the composite z-score is -0.82 (inactive) in assay [4], 0.0449 in [10], 1.31 (inactive) in assay [11] and 0.675 in assay [12].

Consider `C=CCNC(=O)[C@H]1[C@@H]2C(=O)O[C@@H](c3ccccc3)[C@@H](c3ccccc3)N2[C@@H](c2ccc(O)cc2)[C@]12C(=O)Nc1ccc(C#Cc3ccc(OC)cc3)cc12`, for which the z-score in assay [1] was -1.56; in [2], 0.885 (inactive); in assay [3] it was -1.57 (inactive); in assay [5], 0.971 (inactive); in [6], 1.14 (inactive); in assay [7], 0.461 (inactive). Also, the z-score in assay [8] was 0.0221 (inactive); in [9], -3.24; in assay [13], -0.785; in [14] it was -1.91 (inactive); in assay [15] it was 0.0407 (inactive); in assay [16] it was 0.277 (inactive). The composite z-score in assay [4] was -27 (active); in [10] it was -0.0022; in assay [11], 0.292 (inactive); in [12], 0.779.

On to `CN(C)CCCCCCNC(=O)[C@@H]1C[C@@H]2C(=O)N[C@@H](Cc3ccccc3)C(=O)N2[C@@H]1c1cccc(OCCO)c1`, for which the z-score was -0.272 in assay [1]; -0.117 (inactive) in assay [2]; -0.826 (inactive) in assay [3]; -0.695 (inactive) in assay [5]; -0.704 (inactive) in assay [6]; 0.25 (inactive) in assay [7]. Besides, the z-score in assay [8] was 0.0332 (inactive); in assay [9], -0.592; in assay [13] it was 0.526; in assay [14] it was -4.13 (inactive); in assay [15], 0.0258 (inactive); in assay [16], -0.024 (inactive). The composite z-score is -0.562 (inactive) in assay [4], 0.564 in assay [10], 2.15 (inactive) in assay [11] and 0.809 in assay [12].

As to `C=CCOC(=O)[C@@H]1[C@H]2C(=O)O[C@H](c3ccccc3)[C@H](c3ccccc3)N2[C@H](c2ccc(OCCOC(=O)[C@H]3C[C@H]4C(=O)N[C@@H](CC(C)C)C(=O)N4[C@H]3c3cccc(OCCO)c3)cc2)[C@@]12C(=O)Nc1ccc(I)cc12`, the z-score in [1] is -0.525; in [2], -0.195 (inactive); in assay [3] it was -0.77 (inactive); in [5], 3.38 (inactive); in assay [6], 1.58 (inactive); in [7], -0.111 (inactive). For the same compound, the z-score in assay [8] is -1.14 (inactive); in assay [9], -0.747; in [13] it was -1.68; in [14] it was 2.41 (inactive); in [15], 0.537 (inactive); in assay [16], 0.273 (inactive). Further, the composite z-score in assay [4] is 1.64 (inactive); in assay [10], -0.0876; in assay [11], 0.559 (inactive); in assay [12], 0.824.

Consider `C=C(CCCC)C(=O)CC[C@@H](OC(=O)c1ccccc1-c1ccccc1C(=O)O)c1ccc(CO)o1`, for which the z-score was 0.0232 in assay [1]; -0.712 (inactive) in assay [2]; 0.225 (inactive) in assay [3]; 1.32 (inactive) in [5]; -0.279 (inactive) in assay [6]; -0.079 (inactive) in assay [7]. The z-score is -0.218 (inactive) in [8]; -0.0459 in assay [9]; 1.61 in [13]; -5.58 (inactive) in [14]; 0.629 (inactive) in [15]; 0.717 (inactive) in [16]. The composite z-score in assay [4] was -2.93 (inactive); in assay [10] it was 0.0842; in assay [11] it was 0.412 (inactive); in [12] it was 0.432.

`COCCCNC(=O)[C@@]1(Cc2ccccc2I)c2ccccc2C(=O)N(Cc2ccccc2)[C@H]1c1ccc(CO)cc1`: the z-score in [1] is 0.348; in assay [2], 0.346 (inactive); in assay [3], 1.01 (inactive); in assay [5], -0.205 (inactive); in assay [6] it was 2.28 (inactive); in assay [7], 0.322 (inactive). For the same compound, the z-score in assay [8] was -0.15 (inactive); in [9], 1.5; in assay [13] it was -1.04; in assay [14], -4.39 (inactive); in [15], -0.0143 (inactive); in assay [16], 0.371 (inactive). Further, the composite z-score in assay [4] was 1.17 (inactive); in [10], -0.193; in assay [11], 0.433 (inactive); in assay [12] it was 0.736.
